# Screens (PubChem BioAssay)
# An excerpt weighted towards active compounds, which were near 1.3% of everything screened.
# PI5P4K alpha inh: blocks human PI5P4K alpha kinase activity; P48426; PI5P4Kalpha enzyme, ADP-Glo luminescence, 60 min; hits give low values; max response, %; hit rate 1.2% among 330,000; active = max response of -50% or lower; inconclusive = between -30% and -50%; inactive = -30% or higher; also: value at the top dose of about 77 µM; % is scaled to controls: 0 for no effect and ±100 for the full control effect
#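 Quantitative HTS of the MLSMR library against PI5P4Kalpha with substrate. ATP added last at 5 microM final; room temperature, 60 minutes. Remaining ATP depleted, ADP converted and read as luminescence.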
# Glioma ERSR ind: induces the endoplasmic reticulum stress response in human glioma cells. AID 602332. hit rate 0.02% among 420,000. U87-MG GRP78 promoter luciferase reporter, 16 h. Potency, µM, inactives show top-dose activation, actives largely listed as activators; also: potency is read from the fitted curve at half-maximal effect; series mostly up to about 76 µM; % of control where 0% means no effect; nearly all actives have a fitted effect of over 35% in size
#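 Stably transfected U87-MG human glioma cells carrying a GRP78-based luminescent sensor were seeded at 1000 cells/well, pin-dosed with compounds and incubated 16 h. Luciferase reagent was then added, and end-point luminescence was read after 10 min at room temperature.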
# WRN helicase inh-1: WRN helicase (human) inhibition; WRN helicase unwinding, fluorescent forked duplex, kinetic; Potency, µM (titrated, usually from 114 µM), inactives show top-dose activity change, negative = inhibition, most hits filed as inhibitors; hit rate 0.46% among 360,000; AID 651768; also: potency is read from the fitted curve at half-maximal effect; % is scaled to controls: 0 for no effect and ±100 for the full control effect; nearly all actives have a fitted effect of over 55% in size
#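 Enzyme (20 nM final) and test compound sit together 15 min at room temperature before substrate addition. Substrate is a single-forked duplex oligonucleotide (100 nM) labelled with fluorophore and quencher, with 2 mM ATP; helicase unwinding raises red fluorescence, read kinetically.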
# PGK inhibitor: T. brucei PGK inhibition. Potency, µM (top dose mostly 57.5 µM), for the others: top-dose activity change, negative = inhibition, hits mostly inhibitors. hit rate 0.043% among 380,000. AID 602233. PGK/GAPDH coupled, Kinase-Glo luminescence, 60 min. P07378; also: potency is read from the fitted curve at half-maximal effect; % is scaled to controls: 0 for no effect and ±100 for the full control effect; nearly all actives have a fitted effect of over 60% in size
# Target sequence (P07378 whole entry, looked up): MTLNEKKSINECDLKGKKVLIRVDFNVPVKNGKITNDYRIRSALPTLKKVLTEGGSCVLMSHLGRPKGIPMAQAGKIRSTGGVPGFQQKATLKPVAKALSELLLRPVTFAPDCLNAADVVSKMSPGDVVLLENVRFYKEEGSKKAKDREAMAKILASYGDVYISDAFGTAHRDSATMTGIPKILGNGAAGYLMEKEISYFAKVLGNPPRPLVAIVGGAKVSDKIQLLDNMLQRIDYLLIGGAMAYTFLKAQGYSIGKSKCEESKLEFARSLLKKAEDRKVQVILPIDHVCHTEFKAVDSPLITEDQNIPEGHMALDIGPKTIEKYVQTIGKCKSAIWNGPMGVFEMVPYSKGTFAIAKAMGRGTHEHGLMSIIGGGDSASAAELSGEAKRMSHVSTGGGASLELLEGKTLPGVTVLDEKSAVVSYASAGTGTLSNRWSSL
#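 Recombinant glycosomal PGK reaction used 1,3-bisphosphoglycerate generated in-well by GAPDH (100nM final) in 100mM TEA pH 7.6, 5mM MgCl2, 0.01% Tween-20. After 60 minutes at room temperature, ATP was read by Kinase-Glo Plus luminescence end-point.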
# FEN1 inh: blocks human flap endonuclease 1 | Potency, µM (highest dose often 114 µM), inactives show at the top dose activity change, negative = inhibition, hits mostly inhibitors | Recombinant FEN1 flap cleavage, fluorescence, 15 min | AID 588795 | hit rate 0.35% among 390,000 | P39748; also: potency is read from the fitted curve at half-maximal effect; % is scaled to controls: 0 for no effect and ±100 for the full control effect; nearly all actives have a fitted effect of over 65% in size
# Target sequence (P39748 whole entry, looked up): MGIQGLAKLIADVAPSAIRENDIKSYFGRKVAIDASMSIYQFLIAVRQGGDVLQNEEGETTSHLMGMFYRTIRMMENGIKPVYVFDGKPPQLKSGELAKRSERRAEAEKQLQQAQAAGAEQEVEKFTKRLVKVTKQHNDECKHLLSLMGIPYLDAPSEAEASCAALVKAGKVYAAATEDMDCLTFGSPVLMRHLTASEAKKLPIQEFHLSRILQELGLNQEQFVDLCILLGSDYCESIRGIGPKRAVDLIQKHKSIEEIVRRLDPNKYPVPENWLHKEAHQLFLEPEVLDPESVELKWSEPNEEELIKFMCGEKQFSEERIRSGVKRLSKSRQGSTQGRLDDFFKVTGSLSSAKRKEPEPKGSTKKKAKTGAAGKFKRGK
#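 Potency values derive from four-parameter Hill fits of normalized qHTS data. The reaction used 10 nM FEN1 preincubated 15 min at room temperature with compound, then 50 nM DNA substrate, read at 0 and 15 min.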
# Pin1 inh: blocks the human prolyl isomerase Pin1. Pin1 FP peptide displacement, HiFluor488, 10 min. Potency, µM (top dose mostly 115 µM), for inactives: at the highest dose activity, negative = inhibition, actives largely listed as inhibitors. hit rate 0.009% among 390,000. AID 504891; active = well fitted inhibition curve with a large enough effect in the polarisation, with a control signal flat, not every such curve was filed as active; inconclusive = small, poorly fitted or top-dose-only effect, or effect the other way, or a change in a side signal; inactive = no such curve, though single readings can be large or run the other way; the % refers to the polarisation; also: potency is read from the fitted curve at half-maximal effect; % is scaled to controls: 0 for no effect and ±100 for the full control effect
# WRN helicase inh-2: WRN helicase inhibition, cherry-pick retest; AID 720497; hit rate 63% among 610; WRN helicase DNA unwinding, fluorescence kinetic; Potency, µM (top dose mostly 57.1 µM), inactives show top-dose activity, negative = inhibition, most hits filed as inhibitors; shares compounds with WRN helicase inh-1; also: potency is read from the fitted curve at half-maximal effect; nearly all actives have a fitted effect of over 65% in size
# TO displacement: binds DNA, flagged in WRN inhibitor counterscreen; shares compounds with WRN helicase inh-1; thiazole orange DNA binding displacement, fluorescence; Potency, µM (titrated, usually from 57.1 µM), inactives show at the highest dose activity change, negative = inhibition, actives largely listed as inhibitors; hit rate 10% among 610; AID 720499;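 also: drop in dye fluorescence marks compound binding to DNA; potency is read from the fitted curve at half-maximal effect; % is scaled to controls: 0 for no effect and ±100 for the full control effect; nearly all actives have a fitted effect of over 60% in size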
# BLM helicase inh: counter-screen for WRN helicase inhibitors: human BLM helicase inhibition. Recombinant BLM helicase DNA unwinding, red fluorescence. shares compounds with WRN helicase inh-1. Potency, µM (highest dose often 57.1 µM), inactives show top-dose activity change, negative = inhibition, usual class: inhibitors. hit rate 60% among 610; also: potency is read from the fitted curve at half-maximal effect; nearly all actives have a fitted effect of over 60% in size
# * marks the source's active call; other numbers are inactive results; i = inactive; ? = inconclusive; / = no result shown; [ ] = dose if it differs, or a comment. Unless noted, calls follow the shape of the dose curve; as a rule, active = well fitted curve in the direction sought with a large enough effect; inconclusive = small, poorly fitted or top-dose-only effect, or another doubt; inactive = no such curve, though single readings can be large; an effect the other way counts as inactive or inconclusive.
SMILES,PI5P4K alpha inh,Glioma ERSR ind,WRN helicase inh-1,PGK inhibitor,FEN1 inh,Pin1 inh,WRN helicase inh-2,TO displacement,BLM helicase inh
CCC1CN(CCNC(=O)c2cccc(C(=O)OC)c2)Cc2cc(OC)ccc2O1 (stereo not given),/,-2%,/,/,/,/,/,/,/
CC1CN(CC(=O)NCCc2ccncc2)Cc2ccccc2O1 (stereo not given),/,-4%,/,/,/,/,/,/,/
Cc1c(C)c2cc(Cl)c(O)c(CN(C)C)c2oc1=O,/,-6%,-1%,-1%,3%,-10%,/,/,/
CCOC(=O)C(CC)Sc1ccc2nnc(-c3cccnc3)n2n1 (stereo not given),-17,0%,2%,-6%,-7%,3%,/,/,/
O=C(NCC1(N2CCOCC2)CCCC1)c1cnn(-c2nccc(-c3ccco3)n2)c1C1CC1,/,-5%,/,/,/,/,/,/,/
O=C(O)C1NCc2[nH]cnc2C1c1ccccc1 (stereo not given),/,/,/,/,/,/,-27%,-3%,?
CCN1C(=O)/C(=C/c2c(C)nn(C)c2C)SC1=S,/,6%,-15%,i,-4%,?,/,/,/
Cc1cc2c(s1)c1cnn(Cc3ccc(Cl)c(F)c3)c(=O)c1n2C,/,/,/,/,/,-1%,/,/,/
C=CCn1c(SCC(=O)c2ccc(O)c(O)c2)nnc1-c1ccccc1OC,-8,5%,?,-14%,9%,-4%,15µM*,-7%,12µM*
O=C(Nc1ccc(NC(=O)c2cccs2)cc1)c1ccc(Br)o1,2,1%,?,-15%,-4%,21%,?,-9%,9.6µM*
CCOC(=O)N1CCN(Cc2ccc3c(c2)CN(C(=O)c2ccc(C#CC(C)(C)O)o2)CCO3)CC1,/,-3%,/,/,/,/,/,/,/
Cc1nc2c(cc1C(=O)N/N=C/c1ccc(O)c(O)c1)c(=O)n(C)c(=O)n2C,-24,-4%,?,-21%,-7%,?,?,-4%,?
Cc1nc2ccc(C(=O)O)cc2c2c1CC(C)S2 (stereo not given),-7,-2%,32µM*,-27%,?,-9%,19µM*,-18%,?
CN(C)c1ncc(C2=C(Cl)C(=O)C(N3CCCC3)=C(Cl)C2=O)s1,/,-1%,9.5µM*,-26%,50µM*,?,?,?,7.6µM*
CC(/C=C/c1ccc(C)o1)=C\C(=O)O,-5,-3%,3%,-2%,-7%,-3%,/,/,/
COc1cc(/C=C2/SC(=S)N(Cc3ccccc3)C2=O)cc(Cl)c1O,?,-7%,-128%,1%,?,?,1.5µM*,?,2.7µM*
O=C(Nc1nncs1)c1cc(-c2ccco2)nc2ccccc12,?,-1%,32µM*,i,-17%,-7%,?,-9%,?
Cc1cccc(C)c1NC(=O)C1CCCN1S(=O)(=O)c1ccc(-c2ccc(=O)[nH]n2)s1 (stereo not given),?,-5%,1%,i,-5%,-5%,/,/,/
CC(C)Cc1nc2cc(NS(=O)(=O)N(C)C)cc(C(=O)N3CCOc4ccccc4C3)c2n1C,/,-1%,/,/,/,/,/,/,/
COc1cc(/C=N/Nc2nc(Nc3ccccc3)nc(-n3nc(C)cc3C)n2)cc(OC)c1OC,-8,-3%,?,-2%,-9%,3%,6.8µM*,78%,2.7µM*
Cc1cc2nc(-c3ccco3)c(CC(C)(C)C)n2c(C)c1Br,-20,-4%,-9%,/,/,/,/,/,/
O=C1Nc2ccccc2/C1=N\N=C\c1ccc(O)c(O)c1,-56*,5%,32µM*,-20%,13µM*,?,6.8µM*,?,6.8µM*
CCN1CCC(O)(/C=C/c2ccc(C(C)C)cc2)C(C(=O)/C=C/c2ccc(C(C)C)cc2)C1 (stereo not given),-1,-14%,16µM*,9%,-25%,13%,-28%,-30%,?
COc1cc(C)c2sc3ccccc3c(=O)c2c1NCCN(C)C,-9,-12%,35µM*,i,/,/,?,17µM*,?
O=C(O)c1ccc(-n2cccc2/C=C2\SC(=O)N(Cc3cccc(Cl)c3)C2=O)cc1,/,/,/,/,/,/,19µM*,-18%,14µM*
SMILES,PI5P4K alpha inh,Glioma ERSR ind,WRN helicase inh-1,PGK inhibitor,FEN1 inh,Pin1 inh,WRN helicase inh-2,TO displacement,BLM helicase inh
COc1ccccc1NC(=O)CSc1nc2ncccc2[nH]1,/,-4%,1%,-5%,8%,12%,/,/,/
COc1cc(F)c(S(=O)(=O)N2CCN(S(=O)(=O)c3cccs3)CC2)c(F)c1,/,/,/,/,/,1%,/,/,/
CCC1CN(CCNC(=O)c2ccc3c(c2)OCCO3)Cc2cc(OC)ccc2O1 (stereo not given),/,-3%,/,/,/,/,/,/,/
Cc1ccc(C2=NC(=O)/C(=C/c3cc(O)c(O)c(Br)c3)S2)cc1,-82*,2%,7.9µM*,?,11µM*,31%,1.7µM*,6.8µM*,0.76µM*
COCCCc1cc(F)c(S(=O)(=O)N2CCN(S(=O)(=O)c3ccc4c(c3)OCCO4)CC2)cc1F,/,/,/,/,/,-2%,/,/,/
CCN(CC)c1ccc(C(=C2C=CC(=[N+](CC)Cc3cccc(S(=O)(=O)[O-])c3)C=C2)c2ccc(N(CC)Cc3cccc(S(=O)(=O)O)c3)cc2)cc1,/,-2%,/,/,/,/,/,/,/
COc1cc(OC)c(/C=C/c2cc[n+](C)c3ccccc23)c(OC)c1,/,-3%,/,/,?,/,/,/,/
CC1(C)CC(=O)C(C(C2=C(O)CC(C)(C)CC2=O)c2cccs2)C(=O)C1 (stereo not given),?,-6%,?,-5%,0%,1%,-8%,-7%,-6%
O=C1C=C(c2c(O)ccc3ccccc23)c2ccccc2C1=O,?,-14%,20µM*,-7%,?,-1%,-19%,?,?
C/C(N)=C(/C#N)C(=O)CSc1nnc(Nc2cccc(C)c2)s1,-50*,2%,?,-19%,?,?,-26%,-6%,?
COc1ccc(Sc2ccc(/C=C3\C(=O)NN(c4ccccc4)C3=O)o2)cc1,?,-3%,?,-8%,-18%,?,22µM*,-18%,22µM*
Oc1cc(-c2nc3ccccc3s2)cc2c1OCCN(Cc1cn[nH]c1-c1ccc(Cl)cc1)C2,/,-2%,/,/,/,/,/,/,/
CC[n+]1c(/C=C/C=C/N(C(C)=O)c2ccccc2)sc2ccccc21,?,-3%,50µM*,-8%,?,?,24µM*,i,-15%
O=C1Nc2ccc3sc4ccccc4c3c2C1=O,3,3%,?,-7%,?,?,?,24µM*,7.6µM*
